These results are taken from PubChem BioAssay (NCATS).

SMILES strings stand for the structures. Inconclusive results are not listed. Unmarked numbers belong to inactive results. The source made the active and inactive calls. The call rests on the fitted dose curve; in most records, active means well fitted cell-killing curve with a large enough effect; inconclusive means small, poorly fitted or top-dose-only effect, or effect the other way; inactive means flat fitted curve, though single readings scatter.
On the % scale 0 is the no-effect control and ±100 the full control effect; potency means the concentration at half of the fitted maximal effect.

The test system of the first assay is SKOV3. Kind of assay: Primary qHTS to identify gynecologic anti-cancer compounds using libraries of approved drugs and bioactive compounds (AID 1345084). Further: nearly all actives have a fitted effect of over 55% in size. Particulars: Gynecologic cancer cell panel viability, ATPlite luminescence, 48 h; series mostly up to 57.5 µM; activity change, negative = cytotoxicity: at the top concentration. In a few lines:
(§1)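 Measured: luminescence after ATPlite addition (15 min, RT). Exposure: 48 h, 37 C, 5% CO2.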
On to `Cc1sc2c(c1C)C(c1ccc(Cl)cc1)=N[C@@H](CC(=O)Nc1ccc(OCCOCCOCCOCCNc3cccc4c3C(=O)N(C3CCC(=O)NC3=O)C4=O)cc1)c1nnc(C)n1-2` (some centres undefined), for which the Potency was 2.82 µM (active).

Regarding `CC(=O)c1c(C)cc2cccc(O)c2c1O[C@@H]1O[C@H](CO)[C@@H](O)[C@H](O)[C@H]1O`, the “activity change, negative = cytotoxicity” value was 1.55% [at 38.5 µM].

As for `Oc1cccc(-c2c3nc(c(-c4cccc(O)c4)c4ccc([nH]4)c(-c4cccc(O)c4)c4nc(c(-c5cccc(O)c5)c5ccc2[nH]5)CC4)C=C3)c1`, the “activity change, negative = cytotoxicity” value was -20.4%.

On to `CCNC(=O)C#Cc1ccc2c(C(=Nc3ccc(CN(C)C)cc3)c3ccccc3)c(O)[nH]c2c1`, for which the Potency is 1.41 µM (active).

Turning to `Cc1[nH]c(/C=C2\C(=O)Nc3ccc(F)cc32)c(C)c1C(=O)NCCN1CCCC1`, the Potency is 15.8 µM (active).

Turning to `CCn1nc(C2CCN(C(=O)CCO)CC2)nc1-c1cnc(N)c(-c2nnc(C(C)(C)C)o2)n1`, the Potency is 1.78 µM (active).

On to `C=C(C)C(=O)OC1CC(CO)CCC/C(CO)=C/C2OC(=O)C(=C)C21` (centres undefined), for which the “activity change, negative = cytotoxicity” value was -24% [at 38.5 µM].

For the compound `CN[C@H]1CC[C@@H](c2ccc(Cl)c(Cl)c2)c2ccccc21`, the Potency was 28.2 µM (active).

With `CC(C)CCCCC(=O)N[C@@H](CO)C(=O)N[C@@H](CC(C)C)C(=O)[C@@]1(CO)CO1`, the “activity change, negative = cytotoxicity” value was 0%.

The next assay has as its system Tov-21-G. The assay is described as above. The following applies: Gynecologic cancer cell panel viability, ATPlite luminescence, 48 h; series mostly up to 57.5 µM; activity change, negative = cytotoxicity: at the top concentration. Summed up: as §1
Regarding `C=C1C(=O)O[C@H]2C3=C(C)CCC[C@]3(C)C(=O)C[C@@H]12`, the Potency was 20 µM (active).

On to `Cc1ccc(O)cc1Nc1ccnc(Nc2cccc(C(N)=O)c2)n1`, for which the Potency was 10 µM (active).

For `C=C1C(=O)O[C@H]2/C=C(/C)[C@@H](OC(C)=O)C/C=C(\C)C[C@@H](OC(=O)/C(=C/C)COC(=O)/C(=C/C)CO)[C@@H]12`, the Potency was 8.91 µM (active).

`COCc1c(Cl)ccc2c1CC[C@H]2c1ncc[nH]1`: the Potency was 10 µM (active).

Turning to `CCN1CCN(Cc2ccc(NC(=O)c3ccc(C)c(Oc4ncnc5[nH]c(C)cc45)c3)cc2C(F)(F)F)CC1`, the Potency was 11.2 µM (active).

In the case of `C=CC(=O)N1CCC[C@@H](n2nc(-c3cccc(C(=O)Nc4ccc(C(C)C)c(C)c4)c3)c3c(N)ncnc32)C1`, the Potency is 14.1 µM (active).

Consider `CCN(Cc1cc(Nc2nc(C)cn3c(-c4cn[nH]c4)cnc23)sn1)C(C)(C)CO`, for which the Potency is 0.355 µM (active).

For `C=C[C@@]1(C)C=C2C(=O)C(O)=C3[C@](C)(C(=O)O)CC[C@@H]4C[C@]34[C@]2(O)C(=O)C1`, the Potency was 11.2 µM (active).

`O=C(CCl)Nc1cccc(NC2=NS(=O)(=O)c3ccccc32)c1`: the “activity change, negative = cytotoxicity” value was -26.3%.

For `C/C1=C\[C@@H](C)C[C@@H](C)[C@@H](Cc2cnco2)OC(=O)/C(C)=C/[C@@H](C)C[C@@H](C)[C@@H](Cc2cnco2)OC1=O`, the “activity change, negative = cytotoxicity” value was -29.7% [at 25.3 µM].

For `Cc1nc2ccc(-n3ncc(C(=O)c4cc5ccccc5[nH]4)c3N)cc2[nH]1`, the Potency was 28.2 µM (active).

Take `Nc1ncnc2c1c(-c1ccc(Oc3ccccc3)cc1)nn2[C@@H]1CCCNC1`: the “activity change, negative = cytotoxicity” value is -25.6%.

With `CCCc1cc(C)[nH]c(=O)c1CNC(=O)c1cc(-c2ccnc(N3CCN(C)CC3)c2)cc2c1cnn2C(C)C`, the Potency was 31.6 µM (active).

`Cc1cc2occ(CN(C)CCN(C)Cc3cn(-c4cccc(C(F)(F)F)c4)c4ccccc34)c(=O)c2cc1C`: the Potency is 28.2 µM (active).

For `N#Cc1ccc(COc2ccc(-c3cccc4nc(NC(=O)C5CC5)nn34)cc2)cn1`, the “activity change, negative = cytotoxicity” value was -25%.

Consider `CCC(C)CC(=O)OC1C(=O)C(CO)=CC(O)C1C(C)C` (centres undefined), for which the Potency was 25.1 µM (active).

Take `COc1ccc(-c2ccc3c(N4CCOCC4C)nc(N4CCOCC4C)nc3n2)cc1CO` (centres undefined): the Potency was 0.251 µM (active).

`N#CC(CCCN1CCC(O)(c2ccc(Cl)cc2)CC1)(c1ccccc1)c1ccccc1`: the “activity change, negative = cytotoxicity” value is -16.8%.

In the case of `O=C(Nc1cccc2cccnc12)c1ccc(N2C(=O)[C@@H]3C4C=CC(C4)[C@@H]3C2=O)cc1`, the Potency was 31.6 µM (active).

For `C=C(C)C(=O)O[C@H]1C[C@@](C)(O)C2(O)CCC(C)(/C=C3/OC(=O)C(COC)=C31)O2` (some centres undefined), the Potency is 10 µM (active).

In the case of `C=C1C(=O)OC2/C=C(/C)C3=CC(=O)C(C)(CC(OC(=O)/C(C)=C/COC(C)=O)C12)O3` (centres undefined), the Potency was 11.2 µM (active).

Consider `CNc1nc(NCc2ccc(NS(C)(=O)=O)cc2Cl)cc(-c2ccccn2)n1`, for which the “activity change, negative = cytotoxicity” value was 3.24%.

Regarding `CC[C@@H](C)Nc1cc(C(=O)NC2CC3CCC(C2)N3c2ccc(C(=O)C3CC3)cn2)c(C)cc1C(N)=O` (some centres undefined), the Potency was 0.398 µM (active).

`CCc1cc(C(N)=O)ccc1-n1nc(C(C)C)c2c(-n3cnc(-c4cnn(C)c4)c3)ccnc21`: the Potency is 3.55 µM (active).

On to `CC1CCCC(O)CC(=O)c2c(O)cc(O)cc2CC(=O)O1` (centres undefined), for which the “activity change, negative = cytotoxicity” value is -29.6% [at 38.5 µM].

On to `NC(=O)CCCSc1nc(N)nc(-c2c(Cl)cc3c4c(cccc24)COC3)n1`, for which the Potency is 1 µM (active).

As to `CCn1c(-c2nonc2N)nc2c(C#CCO)ncc(OCCCN)c21`, the “activity change, negative = cytotoxicity” value is -15.2%.

On to `COc1cc(-n2cnc3cc(-c4ccc(Cl)cc4)sc3c2=O)ccc1OCCN1CCCC1`, for which the “activity change, negative = cytotoxicity” value was -10.2%.

In the case of `Fc1ccc(-n2cc(CCCCN3CCC4(CC3)OCc3ccccc34)c3ccccc32)cc1`, the “activity change, negative = cytotoxicity” value was -20.1%.

Consider `CC[C@@H](C)Nc1cc(C(=O)NC2CC3CC[C@@H](C2)N3c2ccc(C(=O)C3CC3)cn2)c(C)cc1C(N)=O` (some centres undefined), for which the Potency is 0.398 µM (active).
